Assay results reported in PubChem BioAssay AID1159580 (chemical genetic matrix, 2015).
Where “and” joins values, the source holds several entries; their conditions need not be identical. Equal values may be shown once. About 2,000 (36%) of roughly 5,500 compounds were called active. Inconclusive results (about 18%) are left out. Rule as the data show it: active = normalized growth mostly below about 0.91 (no sharp cut-off); inconclusive = no clear call, values can overlap the other calls; inactive = mostly above about 0.92. This is one part of the list.

Assay: chemical genetic growth profiling, strain panel (AID 1159580);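 also: tested at 20 µM; growth read once vehicle control cultures reached saturation at 30 °C; 1 = growth at the plate median or of vehicle wells; lower values mean less growth of the strain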
Details: S. cerevisiae deletion strains, growth OD

Measured: normalized growth

CC1=NCCc2c1[nH]c1cc(O)ccc21
inactive: locus YAL013W, strain DEP1, hits give low values 0.99 | locus YAL021C, strain ccr4, hits give low values 0.923 | locus YAL026C, strain drs2, hits give low values 0.987 | locus YAL030W, strain snc1, hits give low values 0.984 | locus YBL061C, strain skt5, hits give low values 0.995 | locus YBR009C, strain hhf1, hits give low values 0.97 | locus YBR021W, strain FUR4, hits give low values 0.989 | locus YBR023C, strain chs3, hits give low values 0.994 | locus YBR171W, strain sec66, hits give low values 0.993 | locus YBR229C, strain ROT2, hits give low values 0.955 | locus YBR231C, strain swc5, hits give low values 1.02 | locus YBR279W, strain paf1, hits give low values 0.995 | locus YCL011C, strain gbp2, hits give low values 0.963 | locus YCL016C, strain dcc1, hits give low values 0.967 | locus YCL029C, strain bik1, hits give low values 0.994 | locus YCL069W, strain vba3, hits give low values 0.976 | locus YCR088W, strain abp1, hits give low values 0.99 | locus YDL005C, strain med2, hits give low values 0.995 | locus YDL035C, strain GPR1, hits give low values 0.992 | locus YDL040C, strain nat1, hits give low values 0.993 | locus YDL074C, strain BRE1, hits give low values 0.997 | locus YDL101C, strain DUN1, hits give low values 0.978 | locus YDL134C, strain PPH21, hits give low values 0.988 | locus YDL185W, strain tfp1, hits give low values 0.993 | locus YDL192W, strain arf1, hits give low values 0.992 | locus YDR001C, strain nth1, hits give low values 0.971 | locus YDR069C, strain doa4, hits give low values 0.986 | locus YDR101C, strain arx1, hits give low values 0.997 | locus YDR137W, strain rgp1, hits give low values 0.98 | locus YDR150W, strain NUM1, hits give low values 0.972 | locus YDR159W, strain sac3, hits give low values 1.02 | locus YDR162C, strain NBP2, hits give low values 0.99 | locus YDR195W, strain ref2 0.953 | locus YDR297W, strain sur2, hits give low values 0.996 | locus YDR318W, strain mcm21, hits give low values 0.994 | locus YDR334W, strain swr1, hits give low values 0.97 | locus YDR335W, strain msn5, hits give low values 0.986 | locus YDR388W, hits give low values 1 | locus YDR392W, strain spt3, hits give low values 0.93 | locus YDR502C, strain sam2, hits give low values 0.984 | locus YEL003W, strain gim4, hits give low values 0.994 | locus YEL037C, strain rad23, hits give low values 0.978 | locus YEL061C, strain CIN8 (second series), hits give low values 0.985 | locus YEL061C, strain CIN8, hits give low values 0.988 | locus YER015W, strain faa2, hits give low values 0.975 | locus YER016W, strain bim1, hits give low values 0.993 | locus YER110C, hits give low values 0.974 | locus YER111C, strain swi4, hits give low values 0.995 | locus YER155C, strain BEM2 (second series), hits give low values 1.03 | locus YER155C, strain BEM2, hits give low values 1.01 | locus YER167W, strain BCK2, hits give low values 1 | locus YFR010W, strain ubp6, hits give low values 0.983 | locus YGL078C, strain dbp3, hits give low values 0.991 | locus YGL086W, strain mad1, hits give low values 0.987 | locus YGL167C, strain pmr1, hits give low values 0.976 | locus YGL173C, strain kem1, hits give low values 0.991 | locus YGL227W, strain vid30, hits give low values 0.99 | locus YGL240W, strain doc1, hits give low values 1 | locus YGL248W, strain PDE1, hits give low values 0.99 | locus YGL253W, strain hxk2, hits give low values 0.985 | locus YGR078C, strain PAC10, hits give low values 1.01 | locus YGR135W, strain pre9, hits give low values 0.992 | locus YGR229C, strain SMI1, hits give low values 1.01 | locus YGR252W, strain gcn5, hits give low values 0.932 | locus YHR013C, strain ard1, hits give low values 0.95 | locus YHR027C, strain rpn1, hits give low values 0.966 | locus YHR030C, strain SLT2, hits give low values 0.995 and 1.01 | locus YHR079C, strain IRE1 (second series), hits give low values 0.995 | locus YHR079C, strain IRE1, hits give low values 1.01 | locus YHR094C, strain hxt1, hits give low values 0.99 | locus YHR129C, strain ARP1, hits give low values 1 | locus YHR142W, strain chs7, hits give low values 0.968 | locus YHR200W, strain rpn10, hits give low values 0.991 | locus YIL066C, strain RNR3, hits give low values 0.975 | locus YIL073C, strain SPO22, hits give low values 0.992 | locus YIL125W, strain kgd1, hits give low values 0.988 | locus YIR030C, strain dcg1, hits give low values 0.985 | locus YJL092W, strain hpr5, hits give low values 0.965 | locus YJL095W, strain BCK1 (second series), hits give low values 0.983 | locus YJL095W, strain BCK1, hits give low values 1.05 and 1.01 | locus YJL115W, strain asf1, hits give low values 0.956 | locus YJL129C, strain trk1, hits give low values 1.01 | locus YJL134W, strain LCB3, hits give low values 0.986 | locus YJL154C, strain vps35, hits give low values 0.977 | locus YJL164C, strain tpk1, hits give low values 0.95 | locus YJL166W, strain qcr8, hits give low values 1.01 | locus YJL168C, strain set2, hits give low values 0.999 | locus YJL187C, strain SWE1 (second series), hits give low values 0.991 | locus YJL187C, strain SWE1, hits give low values 0.989 | locus YJR043C, strain POL32, hits give low values 1.01 | locus YJR066W, strain TOR1, hits give low values 0.934
